# Test results from PubChem BioAssay (Tox21).
# “And” between values parts separate entries of the source, which are not always exact repeats. Equal values may be shown once. Inconclusive results are not listed. A call without a number means that no potency is given here. Some structures have more than one record in an assay (separate samples or runs), and their calls can disagree. The source made the active and inactive calls. Unless noted, calls follow the shape of the dose curve; as a rule, active = well fitted curve in the direction sought with a large enough effect in the repeat runs; inconclusive = weak or mixed curves; inactive = no such curve, though single readings can be large; an effect the other way counts as inactive or inconclusive.
# Key:
# [1] = qHTS assay to identify small molecule agonists of the constitutive androstane receptor (CAR) signaling pathway - cell viability counter screen (AID 1224836); also: nearly all actives have a fitted effect of over 45% in size; also: potency is read from the fitted curve at half-maximal effect
# Procedure, shortened: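 Cells were seeded and incubated 4 hrs. Compounds were added across 15 concentrations together with PK11195 at 0.75 uM final. Plates were incubated 23 hrs at 37 C. CellTiter-Fluor was added and fluorescence measured.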
# [2] = qHTS assay to identify small molecule antagonists of the constitutive androstane receptor (CAR) signaling pathway - cell viability counter screen (AID 1224837); also: nearly all actives have a fitted effect of over 45% in size; also: potency is read from the fitted curve at half-maximal effect
# Procedure, shortened: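 HepG2-CYP2B6-hCAR cells, 2500/well, 4 hr pre-incubation; compound titration, 15 conc.; CITCO 50 nM final; 23 hr, 37 C/5% CO2; CellTiter-Fluor, fluorescence intensity.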
# [3] = target: Nuclear receptor subfamily 1 group I member 3 (Homo sapiens) (UniProt Q14994); experiment: qHTS assay to identify small molecule antagonists of the constitutive androstane receptor (CAR) signaling pathway (AID 1224838);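 also: HepG2 cells stably expressing hCAR with CYP2B6 luciferase reporter stimulated by CITCO; nearly all actives have a fitted effect of over 40% in size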; also: potency is read from the fitted curve at half-maximal effect
# Procedure, shortened: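 HepG2-CYP2B6-hCAR cells; 4 h pre-incubation; cpd (15 conc) + CITCO 50 nM final; 24 h, 37 C/5% CO2; ONE-Glo, luminescence.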
# [4] = target: Nuclear receptor subfamily 1 group I member 3 (Homo sapiens) (UniProt Q14994); experiment: qHTS assay to identify small molecule agonists of the constitutive androstane receptor (CAR) signaling pathway (AID 1224839); also: nearly all actives have a fitted effect of over 15% in size; also: potency is read from the fitted curve at half-maximal effect;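 as to activation: HepG2 cells stably carrying human CAR and a CYP2B6 luciferase reporter; series mostly up to about 92 µM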
# Procedure, shortened: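 Cells were plated and incubated 4 hrs, then dosed with compounds at 15 concentrations. PK11195 was added to 0.75 uM final. After 24 hrs at 37 C, luciferase luminescence was measured.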
# [5] = qHTS assay to identify small molecule antagonists of the estrogen related receptor signaling pathway with the pleiotropic PPARgamma coactivator (PGC) from Tox21 10K library - cell viability counter screen (AID 1224840; active = well fitted cell-killing curve with a large enough effect in the repeat runs, not every such curve was filed as active; also: nearly all actives have a fitted effect of over 40% in size; also: potency is read from the fitted curve at half-maximal effect)
# Procedure, shortened: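 PGC/ERR cells, 2,000/well; 6 h pre-incubation 37 C/5% CO2; cpd in DMSO via pin tool; 17.5 h 37 C; CellTiter-Fluor, 30 min; fluorescence.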
# [6] = qHTS assay to identify small molecule agonists of the hypoxia (HIF-1) signaling pathway - cell viability counter screen (AID 1224844; calls by dose curve; also: nearly all actives have a fitted effect of over 50% in size; also: potency is read from the fitted curve at half-maximal effect)
# Procedure, shortened: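 ME-180 HRE-bla cells, 2,000/well, 0.5% dialyzed FBS; 5 hr settle, 17 hr compound at 37C/5% CO2; CCF4-AM reporter read first, then CellTiter-Glo luminescence after 30 min RT.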
# [7] = qHTS assay to identify small molecule agonists of H2AX (AID 1224845; active = well fitted activation curve with a large enough effect in the signal ratio in the repeat runs, not every such curve was filed as active; the % refers to the signal ratio; also: potency is read from the fitted curve at half-maximal effect)
# Procedure, shortened: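 Wild-type CHO-K1 cells, plated overnight, exposed 3hr at 37C to 15 concentrations (0.76% DMSO final). Lysed, then HTRF anti-pH2AX (S139) cryptate and anti-H2AX-d2 antibodies, 24 hr room temperature; 665/620 nm emission read.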
# [8] = target: Thyrotropin receptor (Homo sapiens) (UniProt P16473); experiment: qHTS assay to identify small molecule agonists of the thyroid stimulating hormone receptor (TSHR) signaling pathway (AID 1224843; calls by dose curve; also: nearly all actives have a fitted effect of over 45% in size; also: potency is read from the fitted curve at half-maximal effect)
# Procedure, shortened: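 TSHR-HEK293 cells in agonist mode, 30 min room-temperature step, then cAMP measured by competitive HTRF (cAMP-d2 with anti-cAMP cryptate) after 1 h at room temperature. Tested at 15 concentrations in triplicate.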
# [9] = qHTS assay to identify small molecule agonists of the estrogen related receptor signaling pathway with the pleiotropic PPARgamma coactivator (PGC) from Tox21 10K library (AID 1224842); also: nearly all actives have a fitted effect of over 15% in size
# Procedure, shortened: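 PGC/ERR reporter cell line, 2,000 cells per well, incubated 6 h at 37 C before 23 nL compound in DMSO was added. After 18 h at 37 C, One-Glo luminescence read following 30 min at room temperature.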
# [10] = qHTS assay to identify small molecule antagonists of the estrogen related receptor signaling pathway with the pleiotropic PPARgamma coactivator (PGC) from Tox21 10K library (AID 1224841; call rule not given here; also: actives are mostly falling curves and most rising ones were filed inactive; nearly all actives have a fitted effect of over 50% in size; also: potency is read from the fitted curve at half-maximal effect)
# Procedure, shortened: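 PGC/ERR cell line, 2,000 cells/well; 6 h pre-incubation 37 C/5% CO2; compounds (DMSO) pinned in; 18 h, 37 C; One-Glo, 30 min RT; luminescence.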
# Sequence of Thyrotropin receptor (Homo sapiens) (P16473 whole entry, looked up): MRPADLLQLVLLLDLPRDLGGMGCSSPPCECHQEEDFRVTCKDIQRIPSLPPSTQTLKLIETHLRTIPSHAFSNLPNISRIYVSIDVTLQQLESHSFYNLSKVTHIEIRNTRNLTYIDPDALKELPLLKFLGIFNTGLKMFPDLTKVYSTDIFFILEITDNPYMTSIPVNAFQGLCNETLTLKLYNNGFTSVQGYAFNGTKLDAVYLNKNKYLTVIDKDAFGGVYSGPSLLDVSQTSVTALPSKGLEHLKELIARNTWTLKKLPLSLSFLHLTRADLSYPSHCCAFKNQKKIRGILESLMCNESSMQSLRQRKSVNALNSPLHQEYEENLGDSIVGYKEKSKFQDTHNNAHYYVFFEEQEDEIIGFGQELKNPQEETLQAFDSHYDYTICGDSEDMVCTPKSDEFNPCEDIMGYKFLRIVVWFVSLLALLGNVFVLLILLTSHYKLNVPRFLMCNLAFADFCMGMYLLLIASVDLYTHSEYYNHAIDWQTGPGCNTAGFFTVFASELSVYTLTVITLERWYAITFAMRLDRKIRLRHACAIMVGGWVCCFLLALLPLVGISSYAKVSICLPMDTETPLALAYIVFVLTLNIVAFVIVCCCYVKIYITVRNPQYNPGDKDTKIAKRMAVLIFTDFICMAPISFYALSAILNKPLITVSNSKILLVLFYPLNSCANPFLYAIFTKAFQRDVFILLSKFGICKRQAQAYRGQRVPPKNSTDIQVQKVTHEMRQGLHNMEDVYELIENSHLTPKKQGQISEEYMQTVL
# Sequence of Nuclear receptor subfamily 1 group I member 3 (Homo sapiens) (Q14994 whole entry, looked up): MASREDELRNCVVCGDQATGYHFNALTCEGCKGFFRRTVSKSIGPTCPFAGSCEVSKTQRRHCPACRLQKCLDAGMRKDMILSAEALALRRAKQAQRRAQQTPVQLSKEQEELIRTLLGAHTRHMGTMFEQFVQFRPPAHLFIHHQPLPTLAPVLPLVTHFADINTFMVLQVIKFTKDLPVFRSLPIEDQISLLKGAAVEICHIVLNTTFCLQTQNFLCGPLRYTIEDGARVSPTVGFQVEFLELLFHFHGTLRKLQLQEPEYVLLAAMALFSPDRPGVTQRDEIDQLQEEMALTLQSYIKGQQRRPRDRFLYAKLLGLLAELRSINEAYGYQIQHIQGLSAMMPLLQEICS
Structure (SMILES),Potency [1],Potency [2],Potency [3],Potency [4],Potency [5],Potency [6],Potency [7],Potency [8],Potency [9],Potency [10]
CCCSP(=O)(OCC)SCCC,inactive,inactive,inactive,25.2 µM (active),inactive,inactive,inactive,–,–,–
O=C(NC(=O)c1c(F)cccc1F)Nc1cc(Cl)c(OC(F)(F)C(F)F)c(Cl)c1,inactive,inactive,inactive,2.17 µM (active),inactive,inactive,inactive,inactive,–,–
CN(C)S(=O)(=O)N(SC(F)(Cl)Cl)c1ccccc1,30.6 µM (active),27.3 µM (active),21.7 µM (active),inactive,24.3 µM (active),19.5 µM (active),–,–,–,–
N#CCCSCCC#N,inactive,inactive,inactive,inactive,inactive,inactive,inactive,inactive,–,–
c1ccc(OCC2CO2)cc1 (stereo not drawn),inactive,inactive,inactive,inactive,inactive,inactive,inactive,inactive,–,–
Clc1ccc(COC(Cn2ccnc2)c2ccc(Cl)cc2Cl)cc1 (stereo not drawn),45.3 µM (active) and 54.3 µM (active),40.4 µM (active) and 43.1 µM (active) and 26.6 µM (active),54.3 µM (active) and 29.8 µM (active),inactive,50.8 µM (active) and 54.3 µM (active),32.3 µM (active) and 34.5 µM (active) and inactive,inactive,inactive,–,–
O=C1NCN(c2ccccc2)C12CCN(CC1COc3ccccc3O1)CC2 (stereo not drawn),inactive,inactive,inactive,inactive,inactive,–,inactive,inactive,inactive,–
c1ccc2c(c1)OCC(C1=NCCN1)O2 (stereo not drawn),23.7 µM (active),29.8 µM (active),21.1 µM (active),inactive,21.1 µM (active),–,49.2 µM (active),15 µM (active),–,–
CCCCCCCCCCCCCCCC[N+](C)(C)C,54.5 µM (active),54.5 µM (active),inactive,inactive,inactive and 61.1 µM (active),inactive,inactive,–,–,–
N#Cc1ccc(O)cc1,inactive,inactive,inactive,inactive,–,inactive,inactive,inactive,–,–
CCOC(=O)C1(c2ccccc2)CCN(CCC(C#N)(c2ccccc2)c2ccccc2)CC1,inactive,inactive,inactive,–,inactive,inactive,inactive,inactive,–,–
ClCc1ccc(Cl)cc1Cl,inactive,inactive,inactive,inactive,–,inactive,inactive,inactive,–,–
Clc1ccc(Oc2ccccc2)cc1,inactive,inactive,inactive,inactive,–,inactive,inactive,–,–,–
COP(N)(=S)OC,inactive,inactive,inactive,inactive,–,inactive,inactive,inactive,inactive,inactive
c1ccc2cc3c(cc2c1)-c1cccc2cccc-3c12,inactive,inactive,inactive,0.955 µM (active),–,inactive,inactive,–,inactive,inactive
N#Cc1ccccc1N,inactive,inactive,inactive,inactive,–,inactive,inactive,inactive,inactive,–
CC(C)OC(=O)C(O)(c1ccc(Cl)cc1)c1ccc(Cl)cc1,inactive,inactive,inactive,–,inactive,54.9 µM (active),80 µM (active),48.6 µM (active),–,–
CCOP(=S)(OCC)SCS(=O)(=O)C(C)(C)C,inactive,inactive,inactive,–,inactive,inactive,–,inactive,–,–
CCCCOCN(C(=O)CCl)c1c(CC)cccc1CC,inactive,inactive,inactive,27.3 µM (active),–,–,–,inactive,inactive,12.2 µM (active)
OC(c1ccc(Cl)cc1)(c1ccc(Cl)cc1)C(Cl)(Cl)Cl,inactive,inactive,inactive,–,inactive,21.9 µM (active),–,–,inactive,inactive
CC(Cc1ccc(C(C)(C)C)cc1)CN1C[C@@H](C)O[C@@H](C)C1 (stereo partly drawn),inactive,inactive,inactive,inactive,–,–,–,–,inactive,inactive
O=c1oc2ccccc2c(O)c1Cc1c(O)c2ccccc2oc1=O,inactive,inactive,inactive,–,inactive,inactive,–,–,inactive,–
CCCCCCCCCC[N+](C)(C)CCCCCCCCCC,43.3 µM (active),24.3 µM (active),27.3 µM (active),inactive,–,27.5 µM (active),–,inactive,–,–
BrCBr,inactive,inactive,inactive,inactive,–,inactive,inactive,inactive,–,–
CCCCOP(=O)(CCCC)OCCCC,inactive,inactive,inactive,–,inactive,inactive,inactive,–,inactive,–
